An excerpt weighted towards active compounds, which were near 19% of everything screened.
TDP1 inh: inhibitors of human tyrosyl-DNA phosphodiesterase TDP1. actives 0.28% (n = 350,000). Potency, µM (doses to about 130 µM), inactives show at the top dose activity change, negative = inhibition, hits mostly inhibitors. Q9NUW8. recombinant TDP1, AlphaScreen DNA substrate cleavage; further: potency means the concentration at half of the fitted maximal effect; on the % scale 0 is the no-effect control and ±100 the full control effect; nearly all actives have a fitted effect of over 40% in size
Target sequence (Q9NUW8 whole entry, looked up): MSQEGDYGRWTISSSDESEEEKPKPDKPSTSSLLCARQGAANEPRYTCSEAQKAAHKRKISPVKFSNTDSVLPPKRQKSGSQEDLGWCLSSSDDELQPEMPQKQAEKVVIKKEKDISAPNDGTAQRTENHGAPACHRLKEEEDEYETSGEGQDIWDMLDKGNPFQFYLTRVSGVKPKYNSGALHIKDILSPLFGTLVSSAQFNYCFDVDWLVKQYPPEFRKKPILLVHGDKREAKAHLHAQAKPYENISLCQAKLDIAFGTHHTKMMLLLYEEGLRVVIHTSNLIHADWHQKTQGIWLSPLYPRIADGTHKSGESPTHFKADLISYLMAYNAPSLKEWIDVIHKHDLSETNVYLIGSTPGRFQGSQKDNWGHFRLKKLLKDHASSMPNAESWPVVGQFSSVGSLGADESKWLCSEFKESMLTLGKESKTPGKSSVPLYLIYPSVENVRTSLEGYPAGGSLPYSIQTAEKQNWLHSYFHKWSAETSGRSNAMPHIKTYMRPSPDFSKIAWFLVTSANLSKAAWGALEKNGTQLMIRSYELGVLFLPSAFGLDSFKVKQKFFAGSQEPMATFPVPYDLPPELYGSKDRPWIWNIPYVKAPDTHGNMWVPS
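Enzyme-compound mixtures sat 15 min at room temperature, followed by a 5 min reaction with 15 nM final substrate and 10 min with AlphaScreen beads. Recombinant human Tdp1 was used at 1 nM final.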
HepG2 tox: HepG2 cytotoxicity, counter-screen for TGF-b inhibitors | HepG2 CAGA-GFP viability, ATP luminescence, 18 h | AID 588856 | Potency, µM (series often up to 46.1 µM), for inactives: at the highest dose activity change, negative = cytotoxicity, actives largely listed as cytotoxic | actives 0.76% (n = 410,000); further: potency means the concentration at half of the fitted maximal effect
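HepG2 CAGA-GFP cells (1000/well, DMEM with 1% FBS) received compound, then TGF-beta at 500 pg/mL final, and were incubated 18 hours at 37 degrees C. Viability was read by CellTiter-Glo luminescence. Media-only wells were set as complete cell-killing and DMSO as no toxicity.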
DT40 TDP1 CPT: DT40-hTDP1 cell growth loss with CPT; chicken DT40 Tdp1-/-;hTDP1 cells + 20 nM CPT, ATP luminescence, 48 h; Potency, µM (titrated, usually from 46.2 µM), for inactives: at the top dose activity change, negative = growth inhibition, actives largely listed as inhibitors; actives 12% (n = 420,000); AID 686979; further: potency means the concentration at half of the fitted maximal effect; on the % scale 0 is the no-effect control and ±100 the full control effect; nearly all actives have a fitted effect of over 55% in size
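Cell growth measured by CellTiter-Glo luminescence after a minimum 48 h, 37 C compound exposure with 20 nM CPT in Tdp1-knockout DT40 cells stably expressing hTDP1, seeded 400/well; qHTS titration format.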
TGFb SMAD3 inh: TGF-b pathway inhibition; actives 1.2% (n = 410,000); HepG2 CAGA-GFP TGF-b/SMAD3 reporter, GFP fluorescence, 18 h; TGF-beta stimulated, 500 pg/mL final; Potency, µM (highest dose often 46.1 µM), without a hit: at the top dose activity, negative = inhibition, usual class: inhibitors; AID 588855; further: potency means the concentration at half of the fitted maximal effect; on the % scale 0 is the no-effect control and ±100 the full control effect; nearly all actives have a fitted effect of over 65% in size
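HEPG2 CAGA-GFP reporter cells (1000/well, DMEM with 1% FBS) received compounds, then recombinant TGF-beta at 500 pg/mL final for 18 hours at 37 degrees C. Per-cell GFP summed per well was normalised to unstimulated and stimulated DMSO controls before curve fitting.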
TDP1 cell noCPT: qHTS for Inhibitors of human tyrosyl-DNA phosphodiesterase 1 (TDP1): qHTS in cells in absence of CPT; DT40 Tdp1-/- hTDP1 cells, no CPT, ATP luminescence, 48 h; Potency, µM (top dose mostly 46.2 µM), for inactives: top-dose activity change, negative = growth inhibition, usual class: inhibitors; actives 15% (n = 420,000); AID 686978, 2013; further: potency means the concentration at half of the fitted maximal effect; on the % scale 0 is the no-effect control and ±100 the full control effect; nearly all actives have a fitted effect of over 55% in size
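Chicken DT40 Tdp1-/- cells complemented with human TDP1, screened without camptothecin (DMSO vehicle only), 400 cells/well. Compounds pin-transferred, cells incubated at 37 °C for at least 48 hr. Growth read as ATP-dependent luminescence (CellTiter-Glo, 30 min at RT).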
IL-1B inflam inh: inflammasome signaling inhibition, IL-1 beta readout | THP-1 LPS/ATP IL-1B secretion, AlphaLISA, 16 h; hits give low values | activity change, % at 57.5 µM | actives 4.7% (n = 360,000); in the data active means activity change below about -50%; inconclusive means mostly about -30% to -49%; further: on the % scale 0 is the no-effect control and ±100 the full control effect
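Secreted IL-1B measured by AlphaLISA bead assay after 16 h compound exposure of THP-1 cells; compounds (final up to 57.5 uM) added 1 h before LPS (250 ng/mL) and ATP (1.25 mM) stimulation; lower signal means less secretion.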
The depositor's hits bear a star; ? = inconclusive; . = no result shown; [ ] = remark or other dose. Unless noted, the call rests on the fitted dose curve; in most records, active means well fitted curve in the direction sought with a large enough effect; inconclusive means small, poorly fitted or top-dose-only effect, or another doubt; inactive means no such curve, though single readings can be large; an effect the other way counts as inactive or inconclusive.

SMILES	TDP1 inh	HepG2 tox	DT40 TDP1 CPT	TGFb SMAD3 inh	TDP1 cell noCPT	IL-1B inflam inh
CCOc1ccc(C(=O)N2CCN(Cc3cc(=O)n4nc(-c5cccc(OC)c5)sc4n3)CC2)cc1	-2.7%	7.8%	?	-16.5%	20.6µM*	.
CC(C)CCn1c(SCC(=O)NC2CC2)nc2cc(Cl)ccc2c1=O	-3.0%	-2.0%	?	9.3%	-5.6%	10.7
Cc1ccc(SCc2c(C#N)c3ccccc3n2C)cc1	-7.8%	-0.6%	20.6µM*	?	20.6µM*	-2.7
Nc1ccc2oc(-c3ccc4nc[nH]c4c3)nc2c1	7.7%[56.1 µM]	-44.0%	20.6µM*	-6.5%	10.3µM*	-20.4
CCOc1ccc(NC(=O)CSc2nc3ccccc3nc2N2CCOCC2)cc1	1.1%	-17.7%	20.6µM*	-6.6%	13µM*	3.4
COc1ccc(NC(=O)N(C)C[C@H]2OCCCC[C@H](C)Oc3ccc(NC(=O)Nc4ccc5c(c4)OCO5)cc3C(=O)N([C@@H](C)CO)C[C@@H]2C)cc1	.	-0.3%	20.6µM*	-3.6%	?	-29.7
COc1ccc(-c2cnc(N)nc2-c2ccc(OC)cc2)cc1	.	-24.9%	-19.8%	3.3%	-17.0%	0.0
Cc1cccn2c(=O)c3cc(C#N)c(=O)n(-c4nnc(SCc5ccc(F)cc5)s4)c3nc12	-5.1%	2.3%	?	-9.7%	?	.
CCCN1CNc2c(c(=O)[nH]c(=S)n2CCc2ccccc2OC)C1	0.7%	.	?	.	?	.
CCCN(CCC)c1nn2c(=O)c(C(=O)NCc3cccc(OC)c3)cnc2s1	1.9%	-32.8%	?	?	16.4µM*	.
COc1ccc(-c2ccc(C(=O)NCC3Cc4cccc(-c5nc(C)cnc5C)c4O3)o2)cc1 (configuration not stated)	.	.	-1.5%[9.04 µM]	.	?	.
COc1cccc(NC(=O)Cn2c(=O)n(-c3ccccc3)c(=O)c3ccc(C(=O)NCc4ccc5c(c4)OCO5)cc32)c1	7.0%	-17.0%	?	-2.0%	?	.
CCN(CC)c1nc(C#N)nc(N2CCOCC2)n1	-0.3%	-17.0%	10µM*	-2.3%	10µM*	.
CC(=NNC(=S)N1CCC1)c1ccccn1	.	-28.3%	-110.5%	?	-113.7%	0.0
CC(C)C(NC(=O)Cc1ccccc1)C(=O)N1CCN(c2cccc(Cl)c2)CC1 (configuration not stated)	-0.6%	-30.5%	4.61µM*	?	3.26µM*	-4.2
CCc1cc2c(cc3c(=O)n(CC(=O)NC(C)c4ccccc4)ncn32)s1 (configuration not stated)	-2.0%	-5.5%	?	-17.8%	?	.
COC(=O)c1sc(NC(=O)c2oc3ccccc3c2C)nc1C	4.4%	-6.0%	?	-6.9%	3.66µM*	23.0
COc1cc2c(c(OC)c1OC)-c1ccc(SC)c(=O)cc1C(NC(=O)C(F)(F)F)CC2 (configuration not stated)	.	2.8%	0.092µM*	0.0%	0.0184µM*	44.8
CCc1cc2ccc(C)cc2nc1SCC(=O)N1CCN(C(=O)c2ccco2)CC1	8.7%	-19.9%	?	?	18.4µM*	?
Cc1ccccc1C1CC(=O)NC2=C1C(=O)CCC2 (configuration not stated)	7.9%	-10.8%	4.9%	18.6%	-1.8%	-4.1
COC(=O)c1ccc(-c2nc(CN3CCN(C(=O)c4ccco4)CC3)c(C)o2)cc1	.	-0.8%	-8.9%	-5.7%	2.0%	42.6
COc1ccc(CCN2C(=O)CSC2=Nc2ccc(C)cc2C)cc1OC	4.3%	-4.2%	23.1µM*	-4.4%	23.1µM*	14.5
Cc1ccccc1NC(=O)CSc1nnc(-c2ccco2)c(-c2ccco2)n1	-11.6%	2.4%	?	-4.1%	?	-30.0
Cc1ccc(C(=O)Nc2cc(C(F)(F)F)ccc2N2CCCCC2)cc1[N+](=O)[O-]	-2.8%	10.6%	18.4µM*	6.3%	20.6µM*	-18.0
COc1cccc(S(=O)(=O)Nc2ccc3c(c2)[C@@H]2C[C@H](CC(=O)NCCc4ccccc4)O[C@H](CO)[C@@H]2O3)c1	.	-10.2%	23.1µM*	-3.6%	16.4µM*	-13.0
SMILES	TDP1 inh	HepG2 tox	DT40 TDP1 CPT	TGFb SMAD3 inh	TDP1 cell noCPT	IL-1B inflam inh
CC1CCN(c2ccc(-c3cccc(NC(=O)c4ccco4)c3)nn2)CC1	.	-8.4%	?	16.4%	?	-78.3*
Cc1ccc(C)c(-n2c3nc(=O)[nH]c(=O)c-3cc3c(C)nn(-c4ccccc4)c32)c1	2.3%	6.2%	-1.9%	7.5%	10.0%	.
CC(=O)Nc1cccc(-c2ccnc3c2CC(C(=O)Nc2ccc4c(c2)OCO4)O3)c1 (configuration not stated)	.	-8.4%	2.91µM*	-5.8%	4.61µM*	17.0
C[C@@H](C(=O)Nc1ccc2ccccc2c1)[C@H]1C[C@]1(C)[C@H](NC(=O)Oc1ccc(F)cc1)c1ccccc1	1.5%	.	.	.	.	.
CC(C)NC(=O)N1CC2(CCN(S(=O)(=O)c3ccccc3)CC2)C1	.	.	-1.3%	.	17.6%	.
C=C(C)COc1ccc(-c2nc(N)nc(C(F)(F)F)c2-c2ccc(OC)cc2)c(O)c1	.	-79.2%	?	?	?	-3.8
O=C(NCCO)c1nc(C(=O)c2ccc(Cl)cc2)c2ccccc2n1	1.3%	-7.2%	0.1%	-14.0%	-10.6%	1.8
NC(=O)N/N=C/c1ccc2cccc(OCc3ccccc3)c2n1	.	15.0%	3.0%	34.9%	?	.
CN(C)CCN(C(=O)c1cccs1)c1nc2cc3c(cc2s1)OCCO3	6.4%	1.5%	?	18.7%	23.1µM*	-10.9
CCc1noc(C)c1C(=O)OCC(=O)c1ccc(NC(C)=O)cc1F	-0.3%	12.9%	?	6.8%	20.6µM*	26.0
CC1(C)N=C(SCC(=O)Nc2ccc(Cl)cc2)C(c2ccccc2)=N1	-5.3%	-34.6%	?	?	?	-87.1*
CC(OC(=O)c1n[nH]c2ccccc12)C(=O)Nc1ccccc1[N+](=O)[O-] (configuration not stated)	0.3%[56.1 µM]	-32.6%	?	?	14.6µM*	6.3
CCOc1ccccc1CNCc1ccc(C(=O)O)cc1	0.0%	5.3%	-1.9%	12.6%	-10.9%	-4.2
CCCC(=O)Nc1ccc2c(c1)nc(CN1CCN(C(=O)OCC)CC1)n2C	.	-8.1%	0.1%	0.0%	-6.2%	24.4
COc1cccc(CNC(=S)Nc2ccc3c(c2)c(=O)n(C)n3C)c1	.	0.7%	-2.9%	10.1%	-2.0%	-6.9

Source: PubChem (National Center for Advancing Translational Sciences (NCATS))
